Reference: PubChem BioAssay (NCI)
Compounds without any hit were thinned out: in the full panel of roughly 83,000, 20% have a hit.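 Single-dose data. Exposure time 48 hours. Values below 10 considered active.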 Unmarked numbers belong to inactive results. Activity calls are given as the source filed them.

Each molecule was assayed on HL-60(TB) leukemia (assay: NCI-60 one-dose screen, 48 h (100 = growth as untreated, 0 = no growth, -100 = all killed)). Conditions: 10 µM unless noted.

SMILES	growth
O=C1Nc2ccccc2/C1=C/C(=O)c1cc2ccccc2oc1=O	102%
O=C1CCC(N2Cc3cc(CC(=O)Nc4ccc(N5CCCCC5)cc4)ccc3C2=O)C(=O)N1 (stereo not given)	-0.226% (active)
CC(=O)Nc1ccc(-n2cnc3cc(-c4ccc(O)cc4)ccc32)cc1C	26.6%
COc1cccc(-c2ccc(/C=N/NC(=O)c3[nH]c4ccc(Br)cc4c3-c3ccccc3)s2)c1	-28.2% (active)
Cc1ccccc1Nc1nnc(-c2c[nH]c3ccccc23)o1	-23.7% (active)
Nc1cc2ccccc2c(=O)n1NC(=O)c1ccc(Br)cc1	99.4%
C[C@@H]1CN(c2ccc3ncc(C#Cc4cncc(C(=O)Nc5ccc(CN6CCN(C)CC6)c(C(F)(F)F)c5)c4)n3n2)C[C@@H](C)O1	-53.6% (active)
COc1ccc(C(=O)C[n+]2cccc3c4ccccc4ccc32)cc1	22%
C/C(=N\N=C\c1cc([N+](=O)[O-])ccc1Cl)c1ccc2c(c1)Nc1ccccc1S2	84.6%
O=c1[nH]c2ccccc2cc1COc1ccc(Nc2nccc(-c3ccc(Cl)cc3)n2)cc1	95%
COc1ccc(Cn2cc(C#N)c(N)c2C(C)=O)c(OC)c1	99%
COc1ccc(-c2cc(C(=O)N=Nc3c(O)[nH]c4ccc(Cl)cc34)c3ccccc3n2)cc1	96%
Cn1cc(-c2nnc(N)nc2-c2c[nH]c3ccc(Br)cc23)c2cc(Br)cnc21	29.8%
COc1c(F)ccc(C(=O)Nc2ccc3nc(NC(=O)C4CCCN(S(=O)(=O)c5ccc(Br)c(F)c5)C4)sc3c2)c1F (stereo not given)	88.8%
O=c1c2ccccc2nc(-c2ccccc2)n1/N=C/c1ccc2ccccc2c1	35.7%
